47 compounds from PubChem BioAssay AID1457 (National Center for Advancing Translational Sciences (NCATS), 2008) can be followed below.

The campaign covered roughly 210,000 compounds. About 730 (0.35%) were called active. Another 1% or so got no clear call; they are omitted. The call rests on the fitted dose curve; in most records, active means well fitted inhibition curve with a large enough effect; inconclusive means small, poorly fitted or top-dose-only effect; inactive means no such curve, though single readings can be large or run the other way. Shown is part of a subset that was picked to be rich in actives.
Potency means the concentration at half of the fitted maximal effect.

This assay is described as follows: qHTS Assay for Identifying the Cell-Membrane Permeable IMPase Inhibitors: Potentiation with Lithium.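 Further: IP1 builds up when IMPase is blocked and the TR-FRET signal falls; nearly all actives have a fitted effect of over 50% in size.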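 On activity, negative = IMPase inhibition: plate controls were basal vehicle for no effect and high inhibitor control for full effect.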 The settings on record: CHO-M1 cells, IP1 TR-FRET (IP-One), carbachol + lithium; series mostly up to 59.4 µM; activity, negative = IMPase inhibition: at the top concentration. From the text:
NIH Chemical Genomics Center [NCGC]
NIH Molecular Libraries Probe Production centers Network [MLPCN]
Assay Submitter (PI): Wei Zheng
Lithium has been widely used for the treatment of bipolar disorder. But lithium has a narrow therapeutic index and it can cause side effects such as thirst, weight gain, tremor, polyuria and memory problems. Although the mechanism for lithium action in treatment of bipolar disorder is still not fully understood, inhibition of inositol monophosphatase (IMPase) and the subsequent depletion of the inositol pool in living cells have been implicated as the primary therapeutic benefit of lithium therapy. Therefore, a selective IMPase inhibitor with reduced side effects might be a good drug candidate to replace lithium for the treatment of bipolar disorder. Several IMPase inhibitors have been discovered previously. However, they are not suitable for therapeutic use because of their poor cell membrane penetrability or oral bioavailability; the development of new cell-permeable IMPase inhibitors is needed.
IMPase catalyzes the hydrolysis of inositol-1-phosphate (IP1) to release free inositol. Binding of an agonist to a Gq coupled GPCR results in the activation of PLC, which hydrolyzes the PIP2 to form inositol-1,4,5-trisphosphate (IP3) and diacyl glycerol (DAG). While DAG activates protein kinase C (PKC), IP3 triggers the elevation of intracellular free Ca2+. The IP3 is very rapidly inactivated by hydrolysis to IP2, IP1 and then inositol by a series of enzymes including IMPase. Free inositols are used for synthesis of PI and thus start another inositol cycle.
To identify new cell-permeable IMPase inhibitors, we developed a cell-based IMPase assay in which the cytosolic IP1 is measured by a time-resolved fluorescence resonance energy transfer (TR-FRET) assay. In this assay, an IP1 specific antibody is used to detect the labeled IP1 tracer. When the cell lysate contains the elevated IP1 due to the inhibition of IMPase, the TR-FRET between the labeled antibody and IP1 tracer is disrupted resulting in a reduction in the total signal. Since the TR-FRET is used, this cell-based assay is a homogenous assay without cell wash and medium change that is suitable for assay miniaturization and HTS. In this particular assay, a small amount of lithium is added to potentiate the response of weak activators.
NCGC Assay Protocol Summary:
A Chinese hamster ovary (CHO) cell line stably expressing the M1 receptor (CHO-M1) was obtained from ATCC and maintained in F-12 Kaighn's media (Invitrogen, Carlsbad, CA) supplemented with 10 % FBS, 100 units/ml penicillin, 100 ug/ml streptomycin and 250 ug/ml geneticin at 37C, 5% CO2 in a humidified atmosphere. Before the assay, aliquots of cells were frozen and stored at -135C. The assay was performed in 1536-well format. Data are reported for both the ratio of the two emission wavelengths, and also for the component 'donor' channel, Em2=620. […] AC50 values were determined from concentration-response data modeled with the standard Hill equation.
(1) Frozen CHO-M1 cells were thaw, washed once with fresh media and resuspended in F12K media containing 10% FBS, 100 units/ml penicillin and 100 ug/ml streptomycin. Cells were plated at 4ul/well (2000 cells) in white, tissue culture treated 1536-well plates, and then cultured at 37C, 5 % CO2 for 16 to 30 hours.
(2) Add 23 nl/well of compound in DMSO solution. The final titration for each compound was between 0.6 nM and 46 uM.
(4) Incubation at 37C, 5 % CO2 for 30 min.
(5) Add 1 ul/well of d2-conjugated IP1 (d2-IP1) and 1 ul/well of Eu+ cryptate conjugated anti-IP1 antibody (Eu+-Ab) prepared in the cell lysis buffer, both from the IP-One kit (Cisbio, MA).
(6) Incubate at room temperature for 10 minutes.
(7) Detect the assay plate (Ex = 320, Em1 =665 and Em2 620) in a ViewLux plate reader.
On the technique in general: In qHTS, concentration-response curves come from the screen itself.
For the compound `O=C(CSc1nc2c(cnn2-c2ccc(F)cc2)c(=O)[nH]1)N1CCCCCC1`, the “activity, negative = IMPase inhibition” value was 1.02% (inactive).

With `COC(=O)c1sc2[nH]c(=S)n(N)c(=O)c2c1C`, the Potency was 10 µM (active).

In the case of `COC(=O)CCCC1=CC2=CC(=O)C(C)(OC(=O)c3cccs3)C(=O)C2=CN1c1ccc(CO)cc1` (configuration not stated), the “activity, negative = IMPase inhibition” value is -7.18% (inactive).

Regarding `COC(=O)C/C=C/[C@@H](C)[C@H](NC(=O)OCC(Cl)(Cl)Cl)c1ccccc1`, the “activity, negative = IMPase inhibition” value was 3.99% (inactive).

Consider `CCN1C(=O)N[C@@H](CCc2ccccc2)C(C(=O)OC)=C1C`, for which the “activity, negative = IMPase inhibition” value was 4.15% (inactive).

Take `C=C(C(C)=O)C(O)c1ccc([N+](=O)[O-])cc1` (configuration not stated): the “activity, negative = IMPase inhibition” value was 39.2% (inactive).

In the case of `C=CCN1c2ccccc2[C@]23C[C@@H](C(=O)OC)N(S(=O)(=O)c4ccc([N+](=O)[O-])cc4)C2=NC(C(=O)OC)=C(C(=O)OC)[C@H]13`, the “activity, negative = IMPase inhibition” value was 8.65% (inactive).

In the case of `CCCCCCCC/C=C\CCCCCCCC(=O)NCC(=O)O`, the “activity, negative = IMPase inhibition” value is -4.73% (inactive).

For the compound `Cn1c(-c2ccco2)nc2cc3ccccc3cc21`, the “activity, negative = IMPase inhibition” value is -7.17% [at 38.3 µM] (inactive).

For `O=C(Nc1ccc(Sc2ccc(Br)cc2)cc1)c1ccco1`, the “activity, negative = IMPase inhibition” value is 6.53% [at 38.3 µM] (inactive).

Regarding `CCOC(=O)Cn1c(N)c(C(=O)OC)sc1=S`, the “activity, negative = IMPase inhibition” value is -4.7% [at 38.3 µM] (inactive).

Take `CC(=O)c1cc(NC(=O)c2ccccc2)c(=O)oc1/C=C/N(C)C`: the “activity, negative = IMPase inhibition” value was 17.6% [at 38.3 µM] (inactive).

For the compound `CC1=C(C/C=C(\C)CCCC(C)CCCC(C)CCCC(C)C)C(=O)c2ccccc2C1=O` (configuration not stated), the “activity, negative = IMPase inhibition” value is -3.08% (inactive).

On to `CC/C=C\C/C=C\C/C=C\C/C=C\C/C=C\C/C=C\CCC(=O)NC(C)C(=O)O` (configuration not stated), for which the “activity, negative = IMPase inhibition” value is 18% (inactive).

Take `C=CCN(CC=C)S(=O)(=O)c1ccc(C(=O)Nc2nc3c(s2)CCc2ccccc2-3)cc1`: the “activity, negative = IMPase inhibition” value was 6.49% (inactive).

Regarding `COc1ccc(-c2c(C)cc3oc(=O)cc(-c4ccccc4)c3c2C)cc1C=O`, the “activity, negative = IMPase inhibition” value is 2.81% (inactive).

For the compound `COc1ccc(-c2nc3c(c4c2C[C@H](c2ccccc2)OC4)CN(C(=O)c2cccnc2)CC3)c(C)c1`, the “activity, negative = IMPase inhibition” value was 2.33% (inactive).

Take `O=C(Nc1ccnc(-c2ccncc2)n1)c1cccs1`: the “activity, negative = IMPase inhibition” value is 5.99% (inactive).

In the case of `O=C(C1=C(O)C(=O)N(c2ncccn2)C1c1cccs1)c1ccco1` (configuration not stated), the Potency is 11.2 µM (active).

For `Cc1ccccc1OC/C(O)=C(\C#N)c1nc2ccccc2[nH]1`, the Potency was 12.6 µM (active).

`CC(=O)[C@H](C(c1ccccc1)N1CCOCC1)N1CCOCC1` (some centres not stated): the “activity, negative = IMPase inhibition” value is -10.4% (inactive).

As to `COCCN1C=C2C(=O)C(C)(OC(=O)C3CCCC3)C(=O)C=C2C=C1c1ccsc1` (configuration not stated), the “activity, negative = IMPase inhibition” value was 0.622% (inactive).

As for `CC(=O)CC(c1ccccc1)C1C(=O)Oc2ccccc2C1=O` (configuration not stated), the “activity, negative = IMPase inhibition” value was 0.184% (inactive).

`COC(=O)c1ccc(CSc2nc3ccccc3c(=O)n2-c2cccc(OC)c2)o1`: the “activity, negative = IMPase inhibition” value is 1.82% [at 38.3 µM] (inactive).

For `O=C(CSc1nc(C2CC2)nc2ccccc12)Nc1ccc2c(c1)OCCO2`, the “activity, negative = IMPase inhibition” value is 18.1% [at 38.3 µM] (inactive).

`Cc1ccc(-c2csc(SCC(=O)Nc3cc(C)on3)n2)cc1`: the “activity, negative = IMPase inhibition” value is 7.82% (inactive).

As to `COc1ccc(/C(O)=C2/C(=O)C(=O)N(c3nc(C)c(C)s3)C2c2ccco2)cc1` (configuration not stated), the Potency was 12.6 µM (active).

As for `N#Cc1c(-c2ccc(Cl)cc2)c2c([nH]c1=S)CCCC2`, the “activity, negative = IMPase inhibition” value is 2.7% (inactive).

Take `COC(=O)C1=C(C(=O)OC)[C@@H]2Nc3ccccc3[C@@]23C[C@@H](C(=O)OC)N(S(=O)(=O)c2ccc([N+](=O)[O-])cc2)C3=N1`: the “activity, negative = IMPase inhibition” value was 23.4% (inactive).

As to `O=C1CCC[C@@H]2CC(N3CCCCC3)C[C@@H]3CCN1[C@H]23` (some centres not stated), the “activity, negative = IMPase inhibition” value was 16.1% (inactive).

With `CCCCC/C=C\C/C=C\C/C=C\CCCCCCC(N)=O`, the “activity, negative = IMPase inhibition” value was 7.82% (inactive).

As for `Cc1cc(NC(=O)COc2ccc(Cl)cc2Cl)n(CCC#N)n1`, the “activity, negative = IMPase inhibition” value was -18.1% [at 38.3 µM] (inactive).

For `Cc1ccccc1NC(=O)c1cnn(-c2ccccc2)c1NC(=O)c1ccco1`, the “activity, negative = IMPase inhibition” value was -10.3% [at 38.3 µM] (inactive).

`COC(=O)c1sc(=S)n(-c2ccccc2)c1N`: the “activity, negative = IMPase inhibition” value was 25.7% [at 38.3 µM] (inactive).

With `O=c1c(O)c(Br)ccc2c(Br)c(O)c(O)c(O)c12`, the “activity, negative = IMPase inhibition” value is 38.1% (inactive).

`CNc1nccc(-c2ccc(Cl)cc2)c1C#N`: the “activity, negative = IMPase inhibition” value is -2.1% (inactive).

In the case of `O=C(O)COc1ccc(-c2nccc(-c3cccs3)n2)cc1`, the Potency was 10 µM (active).

For `COC(=O)C1=C(C(=O)OC)[C@@H]2N(C)c3ccccc3[C@@]23C[C@@H](C(=O)OC)N(S(=O)(=O)c2ccc(Br)cc2)C3=N1`, the “activity, negative = IMPase inhibition” value is 2.46% (inactive).

As to `S=c1nccc(-c2cc(Cl)sc2Cl)[nH]1`, the Potency is 11.2 µM (active).

As to `O=C(O)C[C@@H]1NC(=O)[C@H](Cc2ccccc2)NC1=O`, the “activity, negative = IMPase inhibition” value was -10.9% (inactive).

Regarding `CO[C@@]12[C@@H](COC(N)=O)C3=C(C(=O)C(C)=C(N)C3=O)N1C[C@@H]1N[C@@H]12`, the “activity, negative = IMPase inhibition” value was 17.2% (inactive).

Take `Nc1nc2c(ncn2[C@@H]2O[C@H](COP(=O)(O)OP(=O)(O)OP(=O)(O)O)[C@@H](O)C2O)c(=O)[nH]1` (some centres not stated): the “activity, negative = IMPase inhibition” value is -0.194% (inactive).

Turning to `O=C(Oc1ccccc1)Oc1ccc2c(c1)oc(=O)c1ccccc12`, the Potency was 10 µM (active).

On to `S=C(NCCCc1cnc[nH]1)NCCCN(Cc1ccc(Cl)c(Cl)c1)c1ccc(Br)cn1`, for which the “activity, negative = IMPase inhibition” value is 2.14% (inactive).

Regarding `COC/C=C/C1=CC2=CC(=O)C(C)(OC(=O)CCC(=O)OC)C(=O)C2=CO1` (configuration not stated), the “activity, negative = IMPase inhibition” value is 0.633% (inactive).

As to `C=C1O[C@@](CO)(n2cnc3c(N)ncnc32)[C@H](O)[C@@H]1O`, the “activity, negative = IMPase inhibition” value was -2.98% (inactive).

As to `Cc1nonc1NC(=O)CSc1nc2ccccc2cc1C#N`, the “activity, negative = IMPase inhibition” value was -6.66% (inactive).
